We go through eleven molecules from PubChem BioAssay (EPA / NIEHS).

Test [1] concerns the target human Opioid Receptor Delta 1 (Opiate D1), OPRD1 (gene 4985) (UniProt P41143). Kind of test: NVS_GPCR_hOpiate_D1: NovaScreen (NVS) G Protein-Coupled Receptor Assay for human Opioid Receptor Delta 1 (Opiate D1) (AID 2283280). How it is done: (§1) NVS_GPCR_hOpiate_D1 is a biochemical, single-readout assay that uses extracted gene-proteins from CHO in a cell-free assay. Measurements were taken 1 hour after chemical dosing in a 96-well plate.NVS_GPCR_hOpiate_D1 is one of one assay component(s) measured or calculated from the NVS_GPCR_hOpiate_D1 assay. It is designed to make measurements of radioligand binding, a form of binding reporter, as detected with scintillation counting signals by Filter-based radiodetection technology.Data from the assay component NVS_GPCR_hOpiate_D1 was analyzed into 1 assay endpoint. This assay endpoint, NVS_GPCR_hOpiate_D1, was analyzed in the positive analysis fitting direction relative to DMSO as the negative control and baseline of activity. Using a type of binding reporter, loss-of-signal activity can be used to understand changes in the binding as they relate to the gene OPRD1. Furthermore, this assay endpoint can be referred to as a primary readout, because the performed assay has only produced 1 assay endpoint. To generalize the intended target to other relatable targets, this assay endpoint is annotated to the gpcr intended target family, where the subfamily is rhodopsin-like receptor.
Binding assays used specific radioligands (tritiated, iodinated) with non-radioactive competitive displacement ligands in agonist or antagonist protocols (as indicated) and various reference compounds and inhibitors to titrate specific binding to receptors and transporters. Most enzyme assays (CYPs, kinases, phosphatases, proteases, HDACs) used recombinant protein and specific substrates (fluorescence mostly, some colorimetric and radioactive) and inhibitors, followed by a biochemical separation of substrate and product. All assays for the biochemical HTS were initially run in duplicate at a single concentration (10 uM for CYP450 assays and 25 uM for all others). […] Each assay was run with positive and negative controls, and concurrent controls on every plate. The follow-up (secondary) screen tested active chemical-pairs in concentration series, as well as a few additional assays not tested in the primary screen, some selected negative inactives, and several cases re-run in the concentration series for confirmatory purposes.

The target of test [2] is human Thromboxane A2 Receptor (TXA2), TBXA2R (gene 6915) (UniProt P21731). Kind of test: NVS_GPCR_hTXA2: NovaScreen (NVS) G Protein-Coupled Receptor Assay for human Thromboxane A2 Receptor (TXA2) (AID 2283282).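 Also: actives reduce bound radioligand signal relative to DMSO baseline.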 In outline: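 Cell-free radioligand binding on membrane protein from human platelets; radioligand displacement read by filter-based scintillation counting after 1 h. Primary screen in duplicate at 25 uM, actives then run in concentration series; loss of signal versus DMSO.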
Sequence of human Thromboxane A2 Receptor (TXA2), TBXA2R (gene 6915) (P21731 whole entry, looked up): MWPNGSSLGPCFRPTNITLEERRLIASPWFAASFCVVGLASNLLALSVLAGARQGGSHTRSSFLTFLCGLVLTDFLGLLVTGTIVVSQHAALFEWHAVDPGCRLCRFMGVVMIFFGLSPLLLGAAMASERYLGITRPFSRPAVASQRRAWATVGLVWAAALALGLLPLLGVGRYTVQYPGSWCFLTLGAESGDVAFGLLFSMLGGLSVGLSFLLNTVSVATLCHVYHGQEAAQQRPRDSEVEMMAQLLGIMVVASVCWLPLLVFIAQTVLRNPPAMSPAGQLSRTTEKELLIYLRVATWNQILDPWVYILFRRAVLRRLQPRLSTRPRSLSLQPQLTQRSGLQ

In test [3] the test system is 5-hydroxytryptamine receptor 2C (pig). Kind of test: NVS_GPCR_p5HT2C: NovaScreen (NVS) G Protein-Coupled Receptor Assay for pig Serotonin, 5-Hydroxytryptamine Receptor 2C (5HT2C) (AID 2283288). In outline:
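Radioligand displacement on membranes from pig choroid plexus, detected by filter scintillation counting after 1 h. Tested first at a single 25 uM in duplicate, then in concentration-response for actives; DMSO served as baseline.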

For test [4], the target named is rat Adrenergic, Alpha 1, Non-selective Receptor (Adra1), Adra1a (gene 29412) (UniProt P43140). Kind of test: NVS_GPCR_rAdra1_NonSelective: NovaScreen (NVS) G Protein-Coupled Receptor Assay for rat Adrenergic, Alpha 1, Non-selective Receptor (Adra1) (AID 2283289). In outline:
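Chemicals first screened in duplicate at 25 uM, then actives tested in concentration series up to 50 uM. Binding measured as displacement of radioligand from rat forebrain membrane receptors, 1 h, filtration with scintillation readout; DMSO baseline.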

Test [5] addresses mouse Cholecystokinin, CCK1 Receptor (CCKA), Cckar (gene 12425) (UniProt O08786). Kind of test: NVS_GPCR_mCCKAPeripheral: NovaScreen (NVS) G Protein-Coupled Receptor Assay for mouse Cholecystokinin, CCK1 Receptor (CCKA) (AID 2283285). How it is done:
NVS_GPCR_mCCKAPeripheral is a biochemical, single-readout assay that uses extracted gene-proteins from Mouse pancreatic membranes in a tissue-based cell-free assay. Measurements were taken 2 hours after chemical dosing in a 96-well plate.NVS_GPCR_mCCKAPeripheral is one of one assay component(s) measured or calculated from the NVS_GPCR_mCCKAPeripheral assay. It is designed to make measurements of radioligand binding, a form of binding reporter, as detected with scintillation counting signals by Filter-based radiodetection technology.Data from the assay component NVS_GPCR_mCCKAPeripheral was analyzed into 1 assay endpoint. This assay endpoint, NVS_GPCR_mCCKAPeripheral, was analyzed in the positive analysis fitting direction relative to DMSO as the negative control and baseline of activity. Using a type of binding reporter, loss-of-signal activity can be used to understand changes in the binding as they relate to the gene Cckar. Furthermore, this assay endpoint can be referred to as a primary readout, because the performed assay has only produced 1 assay endpoint. To generalize the intended target to other relatable targets, this assay endpoint is annotated to the gpcr intended target family, where the subfamily is rhodopsin-like receptor.
(§2) Binding assays used specific radioligands (tritiated, iodinated) with non-radioactive competitive displacement ligands in agonist or antagonist protocols (as indicated) and various reference compounds and inhibitors to titrate specific binding to receptors and transporters. Most enzyme assays (CYPs, kinases, phosphatases, proteases, HDACs) used recombinant protein and specific substrates (fluorescence mostly, some colorimetric and radioactive) and inhibitors, followed by a biochemical separation of substrate and product. All assays for the biochemical HTS were initially run in duplicate at a single concentration (10 uM for CYP450 assays and 25 uM for all others). Assay-chemical combinations meeting a pre-defined threshold (e.g., 30% inhibition and other criteria defined below) were then run in singleton concentration-response format with maximum concentration of 20 uM for CYPs and 50 uM for all others. Each assay was run with positive and negative controls, and concurrent controls on every plate. The follow-up (secondary) screen tested active chemical-pairs in concentration series, as well as a few additional assays not tested in the primary screen, some selected negative inactives, and several cases re-run in the concentration series for confirmatory purposes.

The test system of test [6] is rabbit Platelet Activating Factor Receptor (PAF), gene 100354046. Kind of test: NVS_GPCR_rabPAF: NovaScreen (NVS) G Protein-Coupled Receptor Assay for rabbit Platelet Activating Factor Receptor (PAF) (AID 2283287). The method in brief: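 Rabbit platelet membrane preparation; radioligand displacement read by filter-based scintillation counting 1 h after dosing, loss of signal versus DMSO. Primary screen in duplicate at 25 uM, actives followed up in concentration series.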

Test [7] has as its target rat Serotonin, 5-Hydroxytryptamine Receptor 1 (5HT1), Non-Selective Binding, Htr1a (gene 24473) (UniProt P19327). Kind of test: NVS_GPCR_r5HT1_NonSelective: NovaScreen (NVS) G Protein-Coupled Receptor Assay for rat Serotonin, 5-Hydroxytryptamine Receptor 1 (5HT1), Non-Selective Binding (AID 2283286). The method in brief:
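Binding of a radioligand to rat cortex membranes is read by filtration and scintillation counting after 1 h. Compounds were screened at 25 uM in duplicate. Actives were then titrated to a top of 50 uM. DMSO is the baseline.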

The target in test [8] is human Orphanin, Opioid Related Nociceptin Receptor 1 (ORL1), OPRL1 (gene 4987) (UniProt P41146). Kind of test: NVS_GPCR_hORL1: NovaScreen (NVS) G Protein-Coupled Receptor Assay for human Orphanin, Opioid Related Nociceptin Receptor 1 (ORL1) (AID 2283283). In outline:
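Cell-free binding using HEK293-derived receptor protein: radioligand displacement measured by filter scintillation 1 hour after dosing. Primary testing at 25 uM in duplicate, followed by singleton concentration series up to 50 uM; DMSO served as negative control.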

Test [9] addresses human Purinergic Receptor P2Y, P2RY1 (gene 5028) (UniProt P47900). Kind of test: NVS_GPCR_hPY2: NovaScreen (NVS) G Protein-Coupled Receptor Assay for human Purinergic Receptor P2Y (AID 2283281). How it is done: as §1, with “NVS_GPCR_hPY2” for “NVS_GPCR_hOpiate_D1”, “U937” for “CHO”, “48-well plate.NVS_GPCR_hPY2” for “96-well plate.NVS_GPCR_hOpiate_D1”, “NVS_GPCR_hPY2,” for “NVS_GPCR_hOpiate_D1,”, “P2RY1.” for “OPRD1.”
as §2, with “Each assay was run with positive and negative controls, and concurrent controls on every plate. The follow-up (secondary) screen tested active chemical-pairs in concentration series, as well as a few additional assays not tested in the primary screen, some selected negative inactives, and several cases re-run in the concentration series for confirmatory purposes.” left out

Where “and” joins values, the source holds several entries; their conditions need not be identical. Equal values may be shown once. Inconclusive results are not listed. Calls of active or inactive are those of the source. The calls were made as follows: active = hit-call score of the fitted dose curve at least 0.9, where 1 is the maximum; inconclusive = response in the unintended direction; inactive = score below 0.9.

Sequence of human Opioid Receptor Delta 1 (Opiate D1), OPRD1 (gene 4985) (P41143 whole entry, looked up): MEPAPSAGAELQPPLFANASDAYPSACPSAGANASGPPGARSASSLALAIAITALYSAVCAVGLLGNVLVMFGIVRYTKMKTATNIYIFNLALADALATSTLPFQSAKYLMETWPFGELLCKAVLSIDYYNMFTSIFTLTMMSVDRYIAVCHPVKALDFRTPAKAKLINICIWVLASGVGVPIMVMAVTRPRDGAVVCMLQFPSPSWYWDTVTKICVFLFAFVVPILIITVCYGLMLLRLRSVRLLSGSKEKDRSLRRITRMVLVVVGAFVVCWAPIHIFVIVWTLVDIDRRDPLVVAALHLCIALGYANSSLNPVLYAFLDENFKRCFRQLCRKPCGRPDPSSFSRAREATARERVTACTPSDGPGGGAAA
Sequence of human Orphanin, Opioid Related Nociceptin Receptor 1 (ORL1), OPRL1 (gene 4987) (P41146 whole entry, looked up): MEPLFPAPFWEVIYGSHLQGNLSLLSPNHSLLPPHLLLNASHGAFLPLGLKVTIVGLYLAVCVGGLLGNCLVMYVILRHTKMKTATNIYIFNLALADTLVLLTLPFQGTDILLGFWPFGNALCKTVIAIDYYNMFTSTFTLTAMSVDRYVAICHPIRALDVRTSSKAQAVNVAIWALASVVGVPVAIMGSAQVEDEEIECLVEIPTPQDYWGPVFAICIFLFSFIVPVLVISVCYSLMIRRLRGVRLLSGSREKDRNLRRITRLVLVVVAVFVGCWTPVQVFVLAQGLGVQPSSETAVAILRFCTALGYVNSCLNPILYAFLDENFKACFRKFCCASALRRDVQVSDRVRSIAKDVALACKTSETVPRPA
Sequence of rat Adrenergic, Alpha 1, Non-selective Receptor (Adra1), Adra1a (gene 29412) (P43140 whole entry, looked up): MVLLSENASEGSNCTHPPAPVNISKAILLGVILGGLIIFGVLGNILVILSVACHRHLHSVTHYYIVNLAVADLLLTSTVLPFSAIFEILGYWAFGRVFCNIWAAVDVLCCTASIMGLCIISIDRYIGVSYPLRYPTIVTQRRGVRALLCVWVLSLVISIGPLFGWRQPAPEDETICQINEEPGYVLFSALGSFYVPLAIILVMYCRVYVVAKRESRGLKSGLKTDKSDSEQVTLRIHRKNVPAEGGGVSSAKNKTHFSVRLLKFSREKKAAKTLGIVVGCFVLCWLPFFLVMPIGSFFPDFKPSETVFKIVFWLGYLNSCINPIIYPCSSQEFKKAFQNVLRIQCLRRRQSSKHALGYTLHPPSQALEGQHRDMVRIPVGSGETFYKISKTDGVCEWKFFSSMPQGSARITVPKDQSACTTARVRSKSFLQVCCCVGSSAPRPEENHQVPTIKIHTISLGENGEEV
Sequence of human Purinergic Receptor P2Y, P2RY1 (gene 5028) (P47900 whole entry, looked up): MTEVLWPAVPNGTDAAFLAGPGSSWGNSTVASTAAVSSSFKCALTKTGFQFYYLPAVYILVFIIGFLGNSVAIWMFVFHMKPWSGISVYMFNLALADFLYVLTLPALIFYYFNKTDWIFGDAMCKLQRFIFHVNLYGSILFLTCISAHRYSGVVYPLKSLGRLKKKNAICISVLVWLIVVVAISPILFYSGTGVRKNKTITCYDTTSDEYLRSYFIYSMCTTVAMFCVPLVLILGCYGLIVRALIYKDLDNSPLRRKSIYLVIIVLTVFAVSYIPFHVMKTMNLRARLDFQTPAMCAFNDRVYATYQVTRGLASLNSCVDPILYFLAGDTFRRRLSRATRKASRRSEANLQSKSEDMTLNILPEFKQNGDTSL
Sequence of rat Serotonin, 5-Hydroxytryptamine Receptor 1 (5HT1), Non-Selective Binding, Htr1a (gene 24473) (P19327 whole entry, looked up): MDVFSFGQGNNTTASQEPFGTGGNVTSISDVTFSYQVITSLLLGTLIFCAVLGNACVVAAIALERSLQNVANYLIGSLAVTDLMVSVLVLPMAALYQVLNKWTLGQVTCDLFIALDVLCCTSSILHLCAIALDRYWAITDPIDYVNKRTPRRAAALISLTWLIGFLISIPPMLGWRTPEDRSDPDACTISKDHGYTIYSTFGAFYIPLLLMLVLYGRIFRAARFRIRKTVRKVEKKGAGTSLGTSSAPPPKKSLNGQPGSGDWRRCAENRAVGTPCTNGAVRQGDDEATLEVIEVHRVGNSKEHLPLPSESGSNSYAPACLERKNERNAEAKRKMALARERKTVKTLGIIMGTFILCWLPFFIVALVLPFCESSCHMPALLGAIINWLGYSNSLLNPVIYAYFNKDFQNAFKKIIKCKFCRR
Sequence of mouse Cholecystokinin, CCK1 Receptor (CCKA), Cckar (gene 12425) (O08786 whole entry, looked up): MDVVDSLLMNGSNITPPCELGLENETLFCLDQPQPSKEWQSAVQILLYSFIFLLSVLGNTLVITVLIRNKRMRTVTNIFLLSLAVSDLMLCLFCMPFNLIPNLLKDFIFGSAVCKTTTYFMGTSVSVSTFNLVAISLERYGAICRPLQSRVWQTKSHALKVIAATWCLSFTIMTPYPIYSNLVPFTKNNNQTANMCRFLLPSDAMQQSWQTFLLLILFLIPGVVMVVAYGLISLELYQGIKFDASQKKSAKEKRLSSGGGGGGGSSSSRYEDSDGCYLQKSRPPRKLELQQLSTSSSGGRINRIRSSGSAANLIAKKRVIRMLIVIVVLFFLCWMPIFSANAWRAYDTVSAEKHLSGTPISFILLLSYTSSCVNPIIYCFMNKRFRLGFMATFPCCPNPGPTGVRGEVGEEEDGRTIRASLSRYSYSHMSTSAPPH

Usually AC50 stands for the concentration giving half of the maximal activity seen. With `O=C1OC(c2ccc(O)cc2)(c2ccc(O)cc2)c2ccccc21`, the figures for the half-maximal activity concentration (AC50) in test [1] and in test [2] were 6.64 µM (active) and 0.454 µM (active), respectively.
For `CSc1ccc(Oc2ccc(S(N)(=O)=O)cc2CN(C)C)cc1C`, the concentration at half-maximal activity (AC50) was 15 µM (active) in test [1], 19.2 µM (active) in test [3] and 1.08 µM (active) in test [4].
Take `Cc1cc(SC2=C(O)C[C@@](CCc3ccc(N)cc3)(C(C)C)OC2=O)c(C(C)(C)C)cc1CO`: the AC50 in [2] is 0.881 µM (active). Besides, in [5], the call was inactive.
For the molecule `COC(=O)[C@H]1[C@H]2C[C@@H]3c4[nH]c5cc(OC)ccc5c4CCN3C[C@H]2C[C@@H](OC(=O)c2cc(OC)c(OC)c(OC)c2)[C@@H]1OC`, in test [6], the half-maximal activity concentration (AC50) is 5.47 µM (active). For the same molecule, in test [3], the molecule was called inactive.
Consider `O=C(O)c1[nH]n(-c2ccc(S(=O)(=O)O)cc2)c(=O)c1N=Nc1ccc(S(=O)(=O)O)cc1`, for which, in [7], the concentration at half-maximal activity (AC50) is 5.69 µM (active). Further, the call in test [4] was inactive.
In the case of `O=C(N[C@@H](c1ccccc1)[C@@H]1CCCCN1)c1cccc(C(F)(F)F)c1Cl`, the result in [4] was inactive.
Turning to `OCC(O)CO`, in test [1], the molecule was called inactive.
Turning to `CCN(CC)CCOc1ccc(C(=C(Cl)c2ccccc2)c2ccccc2)cc1`, the half-maximal activity concentration (AC50) in test [1] was 9.7 µM (active); in test [8], 28.9 µM (active) and 7.41 µM (active) and 31.3 µM (active); in test [5], 21.4 µM (active); in test [6], 4.76 µM (active); in test [3], 21 µM (active) and 5.8 µM (active) and 15.9 µM (active); in test [4], 7.75 µM (active).
With `Cn1cnc2c1c(=O)[nH]c(=O)n2C`, the outcome in [1] and in test [7] was inactive.
In the case of `CS(=O)(=O)c1ccc([C@@H](C[C@H]2CCC(=O)C2)C(=O)Nc2cnccn2)cc1Cl`, the call in [9] was inactive.
On to `CCCCCCCCCCCCCCOS(=O)(=O)O`, for which the AC50 is 8.07 µM (active) in test [1], 10.3 µM (active) in test [9], 7.59 µM (active) in test [2] and 16.3 µM (active) in test [8].
